Test results from PubChem BioAssay (EPA / NIEHS).
Results filed as inconclusive are left out. Calls of active or inactive are those of the source. Rule for the calls, unless noted: active = hit-call score of the fitted dose curve at least 0.9, where 1 is the maximum; inactive = score below 0.9.

Assays:
[1] = CCTE_Shafer_MEA_dev_per_burst_spike_percent: CCTE's Neural Network Formation Assay for Percent of Spikes in a Burst, Shafer Lab (AID 2284032);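 note: fitted as a decrease in burst spike percentage below DMSO baseline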
In short: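 Value is trapezoidal AUC over recordings on days 5, 7, 9 and 12 of the well-mean fraction of spikes falling in single-electrode bursts; rat cortical cultures exposed continuously from plating, treatment renewed DIV 5 and 9, fitted downward against DMSO.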

[2] = CCTE_Shafer_MEA_dev_active_electrodes_number: CCTE's Neural Network Formation Assay for Number of Active Electrodes, Shafer Lab (AID 2284040; active = hit-call score of the fitted dose curve at least 0.9, where 1 is the maximum;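 note: potency for loss of active electrodes versus DMSO so lower counts are hits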)
In short: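 Developing rat cortical networks on MEAs, exposed DIV 0–12. Value is the AUC of active-electrode counts (≥5 spikes/min) from days 5, 7, 9, 12, relative to DMSO.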

[3] = CCTE_Shafer_MEA_dev_per_burst_interspike_interval: CCTE's Neural Network Formation Assay for Burst Interspike Interval, Shafer Lab (AID 2284044)
In short: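 Spontaneous activity of maturing rat cortical networks is recorded on DIV 5, 7, 9 and 12 under chronic compound exposure beginning at plating. Endpoint: burst interspike interval well-mean, collapsed into trapezoidal AUC and fitted in the negative direction relative to DMSO.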

[4] = CCTE_Shafer_MEA_dev_burst_duration_mean: CCTE's Neural Network Formation Assay for Mean Burst Duration, Shafer Lab (AID 2284045)
In short: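 Rat cortical cultures, 1.5 x 10^5 cells/well with laminin drop; continuous dosing days 0–12, media plus treatment refreshed DIV 5, 9. AxIS adaptive spike detection; mean single-electrode burst duration, AUC over four recordings, negative direction vs DMSO.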

[5] = CCTE_Shafer_MEA_dev_interburst_interval_mean: CCTE's Neural Network Formation Assay for Mean Interburst Interval, Shafer Lab (AID 2284046);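 note: well-mean interburst interval of bursting electrodes as AUC over four recording days; curve fitted for decrease in interburst interval relative to DMSO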
In short: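 Rat cortical neurons, 1.5 x 10^5 cells/well, 48-well MEA; compound from day 0 through DIV 12, media and treatment renewed DIV 5/9. Recordings DIV 5, 7, 9, 12; well-mean interburst interval → trapezoidal AUC, loss direction vs DMSO.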

[6] = CCTE_Shafer_MEA_dev_inter_network_spike_interval_mean: CCTE's Neural Network Formation Assay for Mean Inter-network Spike Interval, Shafer Lab (AID 2284047)
In short: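 Primary rat cortical neurons on PEI-coated 48-well MEAs (16 electrodes/well) were exposed from plating day 0 to DIV 12, with dosing renewed at DIV 5 and 9. Recordings at DIV 5, 7, 9, 12 were collapsed by trapezoidal AUC, loss-of-signal fit vs DMSO.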

[7] = CCTE_Shafer_MEA_dev_network_spike_number: CCTE's Neural Network Formation Assay for Number of Network Spikes, Shafer Lab (AID 2284048);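 note: synchronized bursts across electrodes counted on days 5 7 9 12 and integrated as AUC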
In short: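 Rat cortical primary cultures on 48-well MEA (16 electrodes/well); continuous exposure DIV 0–12, full medium and treatment exchange DIV 5, 9. Readout: network spike count, AxIS adaptive detection, recordings DIV 5/7/9/12 collapsed to AUC; loss-of-signal fit, DMSO baseline.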

[8] = CCTE_Shafer_MEA_dev_network_spike_peak: CCTE's Neural Network Formation Assay for Mean Number of Electrodes in Network Spike, Shafer Lab (AID 2284049);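 note: fitted for loss of signal meaning fewer electrodes in network spikes than DMSO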
In short: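 Network-spike peak electrode count from recordings on days 5, 7, 9 and 12 was combined as trapezoidal area under the curve. Rat cortical cultures were treated continuously from plating, with compound renewed at each feed (DIV 5, 9); fits versus DMSO.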

[9] = CCTE_Shafer_MEA_dev_spike_duration_mean: CCTE's Neural Network Formation Assay for Mean Spike Duration, Shafer Lab (AID 2284051);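 note: mean network spike duration pooled as area under curve over DIV 5 to 12 recordings; potency for a decrease in mean network spike duration versus DMSO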
In short: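 Rat cortical primary cultures, 48-well MEA (16 electrodes/well); compound from plating, renewed DIV 5, 9. Network spike duration (AxIS adaptive detector) recorded DIV 5/7/9/12, combined as trapezoidal AUC; loss direction vs DMSO.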

[10] = CCTE_Shafer_MEA_dev_network_spike_duration_std: CCTE's Neural Network Formation Assay for Standard Deviation of Network Spike Duration, Shafer Lab (AID 2284052);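 note: area under curve of spike duration SD across recording days 5 to 12; hits are decreases in network spike duration SD versus DMSO vehicle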
In short: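 Rat cortical cultures, 1.5 x 10^5 cells/well, exposed continuously from plating to DIV 12 with media/compound renewal at DIV 5, 9. Spontaneous activity recorded DIV 5/7/9/12, AxIS adaptive spike detector; AUC across days; negative direction vs DMSO.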

[11] = CCTE_Shafer_MEA_dev_per_network_spike_spike_number_mean: CCTE's Neural Network Formation Assay for Mean Number of Spikes in a Network Spike, Shafer Lab (AID 2284053);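 note: fitted as decrease in spikes per network spike relative to DMSO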
In short: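 Rat cortical primary cultures on 48-well MEA; compound from day 0, re-dosed with full media change DIV 5, 9. Recorded DIV 5, 7, 9, 12; spikes in 0.05 s window at network-spike peak ÷ total network spikes; AUC; loss vs DMSO.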

[12] = CCTE_Shafer_MEA_dev_per_network_spike_spike_percent: CCTE's Neural Network Formation Assay for Percent of Spikes in a Network Spike, Shafer Lab (AID 2284054)
In short: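 Read-out: percent of spikes falling in a 0.05 s window at network-spike peak, from spontaneous MEA recordings on days 5, 7, 9 and 12; trapezoidal AUC; loss of signal versus DMSO. Rat cortical cultures, compound present throughout.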

[13] = CCTE_Shafer_MEA_dev_AB: CCTE's Alamar Blue Assay for Cytotoxicity in the Neural Network Formation Assay, Shafer Lab (AID 2284083; active = hit-call score of the fitted dose curve at least 0.9, where 1 is the maximum;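 note: resazurin reduction fluorescence as viability of cultured neurons; twelve days of exposure from plating with re-dosing on DIV 5 and 9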)
In short: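 Rat cortical primary cultures, 1.5 x 10^5 cells/well on MEA; continuous compound exposure over 12 days of network development, re-dosed with full medium change DIV 5 and 9. Alamar Blue fluorescence; loss of signal = cytotoxicity vs DMSO baseline.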

[14] = CCTE_Shafer_MEA_dev_mutual_information_norm: CCTE's Neural Network Formation Assay for Mutual Information Normalization, Shafer Lab (AID 2284091);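 note: mutual information between electrodes summarised as area under curve across four recording days; potency is for a decrease in mutual information relative to DMSO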
In short: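 Neurons from rat cortex were seeded at 1.5 x 10^5 cells/well onto PEI-coated MEAs in a laminin drop, then exposed to compound from day 0 for twelve days. Network recordings on four days gave mutual information, summarised by AUC relative to DMSO.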

[15] = CCTE_Shafer_MEA_dev_correlation_coefficient_mean: CCTE's Neural Network Formation Assay for Mean Correlation Coefficient, Shafer Lab (AID 2284093);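 note: well mean pairwise spike train correlation integrated as AUC over recording days 5 to 12; potency fitted for loss of correlation relative to DMSO vehicle wells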
In short: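 Rat cortical cultures, 1.5 x 10^5 cells/well, dosed from day 0 for 12 days. Spontaneous spikes recorded DIV 5/7/9/12; electrode-pair correlation coefficients averaged, AUC taken. Fit in loss direction vs DMSO.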

[16] = CCTE_Mundy_HCI_Cortical_Synap_Neur_Matur_NeuriteSpotCountPerNeuriteLength: CCTE's Synaptogenesis and Neurite Maturation Assay in rat cortical cells for Neurite Spot Count per Neurite Length, Mundy Lab (AID 2284210)
In short: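 Read-out: synaptophysin puncta counted along MAP2-stained neurites, normalised to neurite length, by automated high-content imaging. Rat cortical cells; AraC DIV 5; chemical dosing DIV 7; termination DIV 12. DMSO baseline.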

[17] = CCTE_Mundy_HCI_Cortical_Synap_Neur_Matur_BPCount: CCTE's Synaptogenesis and Neurite Maturation Assay in rat cortical cells for Branch Point Count, Mundy Lab (AID 2284211)
In short: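 In this multiplexed morphology assay, cortical cells from rat receive chemicals at DIV 7 and are fixed at DIV 12, then immunostained and imaged; branch points are counted, with DMSO as baseline.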

[18] = CCTE_Mundy_HCI_Cortical_Synap_Neur_Matur_NeuriteLength: CCTE's Synaptogenesis and Neurite Maturation Assay in rat cortical cells for Neurite Length, Mundy Lab (AID 2284214)
In short: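 Read-out: high-content imaging of MAP2-labelled neurites, with synaptophysin and Hoechst co-stain, in rat cortical cultures fixed at DIV 12. Activity fitted in positive direction relative to DMSO baseline.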

[19] = CCTE_Mundy_HCI_Cortical_Synap_Neur_Matur_NeuriteSpotCountPerNeuron: CCTE's Synaptogenesis and Neurite Maturation Assay in rat cortical cells for Neurite Spot Count per Neuron Count, Mundy Lab (AID 2284215)
In short: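 Developing rat cortical neurons, with glia suppressed by AraC, are exposed to chemicals from DIV 7 to DIV 12. Automated fluorescence imaging of MAP2-labelled neurites and synaptophysin puncta yields a count per neuron, normalised against DMSO wells.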

[20] = CCTE_Mundy_HCI_Cortical_Synap_Neur_Matur_SynapseCount: CCTE's Synaptogenesis and Neurite Maturation Assay in rat cortical cells for Synapse Count, Mundy Lab (AID 2284218)
In short: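 Read-out: synapse number per neuron, automated high-content imaging of fixed cells immunostained for MAP2 and synaptophysin plus Hoechst nuclei. Rat primary cortical cultures, AraC at DIV 5, chemical dosing DIV 7–12. Positive-direction fit relative to DMSO.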

[21] = CCTE_Mundy_HCI_Cortical_Synap_Neur_Matur_NeuriteCount: CCTE's Synaptogenesis and Neurite Maturation Assay in rat cortical cells for Neurite Count, Mundy Lab (AID 2284222)
In short: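 Primary rat cortical cells were plated, treated with AraC at DIV 5, then exposed to chemicals from DIV 7 through DIV 12. After fixation and immunostaining for MAP2 and synaptophysin, imaging quantified neurites, with DMSO as the negative control.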

[22] = CCTE_Mundy_HCI_Cortical_Synap_Neur_Matur_CellBodySpotCount: CCTE's Synaptogenesis and Neurite Maturation Assay in rat cortical cells for Cell Body Spot Count, Mundy Lab (AID 2284223)
In short: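 Chemicals were applied to AraC-treated rat primary cortical cells at DIV 7 and measured at DIV 12. Fixed cells were labelled for MAP2, synaptophysin and nuclei, and high-content imaging gave cell body synaptophysin spot counts per neuron relative to DMSO.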

[23] = CCTE_Mundy_HCI_Cortical_Synap_Neur_Matur_NeuronCount: CCTE's Synaptogenesis and Neurite Maturation Assay in rat cortical cells for Neuron Count, Mundy Lab (AID 2284242; active = hit-call score of the fitted dose curve at least 0.9, where 1 is the maximum;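 note: hits reduce neuron count versus DMSO baseline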)
In short: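 Rat cortical cultures; AraC DIV 5; chemical dosing + media change DIV 7 to DIV 12 (288.33 h readout). Fix, Hoechst, anti-MAP2/anti-synaptophysin immunostain; HCI neuron count vs DMSO baseline.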

Measured: AC50

[O]=[V]([OH])([OH])[OH]
inactive: [3] | [4] | [5] | [6] | [7] | [10]
active: [1] 15 µM | [2] 15 µM | [8] 10.7 µM | [9] 15 µM | [11] 13.9 µM | [12] 15 µM | [13] 28 µM | [14] 4.55 µM | [15] 13.6 µM | [16] 40.2 µM | [17] 12.2 µM | [18] 27 µM | [19] 11.6 µM | [20] 15.4 µM | [21] 78.5 µM | [22] 44.3 µM | [23] 19.6 µM
